Screening results as filed in PubChem BioAssay.
Rows were chosen to be rich in hits. Some 10% of all compounds tested hit in one or more screens of this group.
NIH3T3 tox = cytotoxic compounds in NIH 3T3 cells; NIH 3T3 viability, CellTiter-Glo ATP luminescence, 48-72 h; Potency, µM (series often up to 96.7 µM), usual class: inhibitors; 94,000 compounds, 4.3% hits; also: nearly all actives have a fitted effect of over 55% in size
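Cytotoxicity is measured as loss of cellular ATP: NIH 3T3 cells (400/well) are exposed to compound for 48 or 72 hr at 37 °C, then CellTiter-Glo luminescence is imaged after 10 min at room temperature.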
NPR1 antag = blocks ANP-stimulated signaling of human Npr1 receptor | HEK293 hNpr1 GloSensor cGMP, ANP-stimulated luminescence | Potency, µM (highest dose often 46.3 µM), most hits filed as inhibitors | 76,000 compounds, 1.6% hits | P16066; calls by dose curve; also: nearly all actives have a fitted effect of over 60% in size
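HEK293 cells stably expressing human Npr1 and cGMP GloSensor pGS-40F, loaded 2 h with 2% GloSensor reagent, given compound 30 min at room temperature. Luminescence read before and 20 min after 0.1 nM hNppA.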
HEK293 tox = cytotoxic compounds in HEK 293 cells; Potency, µM (highest dose often 115 µM), hits mostly inhibitors; HEK 293 viability, ATP luminescence (CellTiter-Glo), 48-72 h; 94,000 compounds, 6.6% hits; also: nearly all actives have a fitted effect of over 60% in size
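Pintool-delivered compounds were incubated with HEK 293 cells (250 cells/well) at 37 degree Celsius for 48 or 72 hr. ATP-dependent luminescence (CellTiter-Glo) then reported remaining viable cells.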
GPT2 inh = blocks human glutamate pyruvate transaminase 2. Potency, µM (highest dose often 57.7 µM), usual class: inhibitors. Recombinant GPT2, coupled pyruvate oxidase/HRP Amplex Red fluorescence. 100,000 compounds, 0.25% hits. AID 1671188. Q8TD30; also: nearly all actives have a fitted effect of over 60% in size
Target sequence (Q8TD30 whole entry, looked up): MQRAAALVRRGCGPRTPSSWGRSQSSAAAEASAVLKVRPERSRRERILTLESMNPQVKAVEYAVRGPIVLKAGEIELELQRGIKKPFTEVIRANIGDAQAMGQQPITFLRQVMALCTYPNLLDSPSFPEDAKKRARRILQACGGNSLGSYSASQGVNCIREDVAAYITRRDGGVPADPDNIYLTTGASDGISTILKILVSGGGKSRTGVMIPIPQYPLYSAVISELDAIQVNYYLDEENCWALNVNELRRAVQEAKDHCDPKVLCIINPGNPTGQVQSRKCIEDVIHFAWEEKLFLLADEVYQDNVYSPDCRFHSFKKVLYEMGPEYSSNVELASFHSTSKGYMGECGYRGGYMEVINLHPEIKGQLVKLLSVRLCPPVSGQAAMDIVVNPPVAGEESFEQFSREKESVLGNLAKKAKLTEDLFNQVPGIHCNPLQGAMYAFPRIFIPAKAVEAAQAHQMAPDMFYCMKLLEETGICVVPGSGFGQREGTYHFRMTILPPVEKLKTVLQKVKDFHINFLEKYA
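Inhibition is scored from Amplex Red fluorescence generated when pyruvate oxidase and HRP act on pyruvate released by GPT2. Reactions contain 10ng/uL enzyme, 250uM a-KG and 2mM L-alanine and run 30 min at room temperature.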
Luciferase inh = inhibitors of firefly (Photinus pyralis) luciferase | P08659 | purified P. pyralis luciferase, luminescence, biochemical | Potency, µM (highest dose often 115 µM), usual class: inhibitors | 76,000 compounds, 2.5% hits | AID 1347043; also: nearly all actives have a fitted effect of over 65% in size
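Biochemical qHTS: compound (6-point titration) added to 10uM D-luciferin plus 10uM ATP in Tris acetate pH 7.5 buffer with Mg, Tween-20 and BSA, then purified enzyme at 10nM; light output imaged.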
Of the large screens only hits and unclear results are named; the others gave an inactive call. Unless noted, calls follow the shape of the dose curve; as a rule, active = well fitted curve in the direction sought with a large enough effect; inconclusive = small, poorly fitted or top-dose-only effect, or another doubt; inactive = no such curve, though single readings can be large; an effect the other way counts as inactive or inconclusive.

c1cc(-c2nc(-c3ccc(OC4CNC4)cc3)no2)ccn1	NIH3T3 tox inconclusive, HEK293 tox inconclusive, Luciferase inh inconclusive
Cc1nn(-c2ccccc2)c2c1C(C(C)C)N(C1CCCN(C(=O)Cc3ccc(F)cc3)C1)C2=O (stereo unspecified)	NIH3T3 tox inconclusive, HEK293 tox 25.1µM (no result: NPR1 antag, GPT2 inh, Luciferase inh)
CCc1ccc(S(=O)(=O)N2C[C@@H](F)C[C@H]2C(=O)N2CCc3ccccc3C2)cc1	none
Cc1ccc(-c2cc3c(=O)n(CCNC(=O)c4ccc(F)c(F)c4)ccn3n2)c(C)c1	NIH3T3 tox inconclusive, Luciferase inh inconclusive
Cc1ccc(CN2CC(Oc3ccccc3C(=O)NC3CC3)C2)cc1	NIH3T3 tox inconclusive, HEK293 tox inconclusive
CS(=O)(=O)N1CCc2ccc(C(=O)Nc3ccc(F)cc3)cc21	NPR1 antag inconclusive, HEK293 tox inconclusive, GPT2 inh inconclusive, Luciferase inh 8.91µM
Cc1noc2c(NC(C)C)cc(-c3cccnc3)nc12	NIH3T3 tox 40µM, GPT2 inh inconclusive
COc1ccc(-c2nccc3c(=O)cc(-c4cccnc4)oc23)cc1OC	NIH3T3 tox 22µM
CCN(Cc1c(O)cccc1OC)CC1CCN(CCc2ccccc2C)CC1	NIH3T3 tox inconclusive, HEK293 tox inconclusive
COc1ccc(NC(=O)C[C@@H]2C[C@@H](C(C)C)[C@H](CC#N)C=C2C)cn1	NIH3T3 tox 79.4µM, HEK293 tox 89.1µM
O=C(Cc1ccc(N(Cc2cccc(F)c2)C(=O)c2ccco2)cc1)NCc1ccccc1	NIH3T3 tox inconclusive, HEK293 tox inconclusive
COc1cccc(CN2CCC3(CC2)c2[nH]c4ccccc4c2CCN3C)c1	NIH3T3 tox 22µM, HEK293 tox 25µM
COc1ccc(OCC(=O)N2CCC(Cc3nc(-c4cnccn4)no3)CC2)cc1	NIH3T3 tox inconclusive
Cc1ccc(-c2ccc3ncn(Cc4ccccn4)c(=O)c3n2)c(C)c1	NIH3T3 tox 25µM
COc1ccc(Nc2ccnc(N3CCCC(C(=O)NCCc4ccccc4F)C3)n2)cc1 (stereo unspecified)	NIH3T3 tox inconclusive, HEK293 tox 22µM (no result: NPR1 antag, Luciferase inh)
CC(=O)NCc1nnc2n1C(C(=O)Nc1ccc(F)cc1)CC2 (stereo unspecified)	none (no result: NPR1 antag, Luciferase inh)
CC(=O)c1ccc(NC(=O)N2Cc3[nH]cnc3C[C@H]2c2nc(-c3ccc(F)cc3)no2)cc1	NIH3T3 tox 89.1µM, Luciferase inh inconclusive
CC(C)(C)c1cc(C[C@H]2CNCC[C@H]2CC(=O)Nc2ccccc2)no1	NIH3T3 tox 112µM, HEK293 tox inconclusive
O=C(NC1CCCC1)C1CCCN(c2nccc(Nc3ccccc3F)n2)C1 (stereo unspecified)	NIH3T3 tox 40µM, HEK293 tox inconclusive (no result: NPR1 antag, Luciferase inh)
O=C(OCc1ccccc1)N1CCOCC12CCN(Cc1ccc(O)cc1)CC2	NIH3T3 tox 79µM, HEK293 tox inconclusive
COc1ccc(OC)c(NC(=O)N2C[C@@H](F)C[C@H]2C(=O)N2CCCCC2)c1	NIH3T3 tox 11µM
COc1ccc(CNC(=O)C2CCCN2Cc2cccc(-c3ccc(C)c(Cl)c3)c2)cc1 (stereo unspecified)	NIH3T3 tox 32µM, HEK293 tox 35µM (no result: NPR1 antag, GPT2 inh, Luciferase inh)
COc1cccc(CCC(=O)N2CCC(Cc3nc(-c4cnccn4)no3)CC2)c1	none
CCCN(C)c1nccnc1OC1CCN(C(=O)C2CCCCC2)C1 (stereo unspecified)	HEK293 tox inconclusive, Luciferase inh inconclusive
COc1ccc(CC(=O)N2CCCN(c3cc(-c4ccc(Br)cc4)[nH]n3)CC2)cc1OC	NIH3T3 tox inconclusive, NPR1 antag inconclusive, HEK293 tox inconclusive, GPT2 inh inconclusive
CC1CCCC(C)N1C(=O)c1ccc2nc(-c3ccncc3)oc2c1 (stereo unspecified)	HEK293 tox 71µM (no result: NPR1 antag, Luciferase inh)
Cc1c(O)cccc1C(=O)N1CCCN(Cc2ccc(F)cc2)C(C(C)C)C1 (stereo unspecified)	NIH3T3 tox inconclusive, HEK293 tox 45µM
COc1ccccc1NC(=O)Cn1c(=O)n(-c2ccc(F)cc2)c(=O)c2c1cc(C)n2C	NIH3T3 tox 32µM, HEK293 tox 45µM
